From PubChem
PrP 5UTR inh: suppresses PrP 5' UTR mRNA reporter expression | cell-based PrP 5' UTR mRNA reporter, plate reader | 0.35% of 340,000 active | inhibition, % (concentration not given with the values) | AID 488862; in the data active = inhibition above about 52%
Yp Topo-I inh: Y. pestis Topo-I inhibition via cleavage products; activity, % at 10 µM; 0.064% of 360,000 active; Y. pestis Topo-I cleavage product accumulation, plate reader; in the data active = activity above about 50%, passing the limit was not always enough
BioA inh: BioA (M. tuberculosis) enzyme inhibition; 0.096% of 360,000 active; inhibition, % at 9.99 µM; purified M. tuberculosis BioA enzyme, plate reader; in the data active = inhibition above about 40%
TcdB GH inh: TcdB glycohydrolase inhibition. TcdB glycohydrolase enzymatic assay, plate reader. inhibition, % at 9.99 µM. AID 652162. 0.24% of 350,000 active; in the data active = inhibition above about 10%
Of the large screens only hits and unclear results are named; the others gave an inactive call. This is a sample that favours compounds with a hit; in the whole collection about 0.53% have one here.

Cc1cccc(C)c1OCc1cc(C(=O)N2CCC(C3CCCCC3)C2)no1 (configuration not stated)	Yp Topo-I inh 55
CCCNC(=O)N1[C@H](CO)[C@H](c2ccccc2)[C@H]1CNC(=O)c1cccc(F)c1	none (no result: PrP 5UTR inh, Yp Topo-I inh)
CN(C)S(=O)(=O)c1ccc(NC(=O)/C=C/c2ccccc2Cl)cc1	none (no result: BioA inh, TcdB GH inh)
CN1c2ccc(-c3ccccc3)cc2[C@@H]2[C@@H](CCN2C(=O)CN2CCOCC2)[C@@H]1CO	TcdB GH inh 12 (no result: PrP 5UTR inh, Yp Topo-I inh)
C[C@@H]1CCCCO[C@@H](CN(C)S(=O)(=O)c2cccs2)[C@@H](C)CN([C@H](C)CO)C(=O)c2cc(NS(=O)(=O)c3cn(C)cn3)ccc2O1	none (no result: PrP 5UTR inh, Yp Topo-I inh)
Clc1ccc(/C=N/Nc2ncnc3nc[nH]c23)cc1	none
CC(=O)c1ccc(OCc2cc(C(=O)N3CC[C@@H]4CCCC[C@H]4C3)no2)cc1	none
C(=C\CSc1nnnn1-c1ccccc1)/CSc1nnnn1-c1ccccc1	Yp Topo-I inh 60 (no result: TcdB GH inh)
Nc1cc(N)cc(C(=O)OCC(=O)Nc2cc(S(=O)(=O)N3CCCCC3)ccc2Cl)c1	TcdB GH inh 11
Oc1ccc(/C=N/n2cc(-c3ccccc3)[nH]c2=S)cc1	TcdB GH inh 14 (no result: BioA inh)
CCc1cn([C@H]2C[C@H](O)[C@@H](CO)O2)c(=O)[nH]c1=O	none
O=C(NNC(=O)c1cccc2ccccc12)c1cccc(F)c1	TcdB GH inh 11
CCCNC(=O)N1CC[C@@H]2[C@@H](CO)N(C)c3ccc(-c4ccccc4)cc3[C@@H]21	TcdB GH inh 11 (no result: PrP 5UTR inh, Yp Topo-I inh, BioA inh)
O=C(C[C@@H]1C[C@@H]2c3cc(NC(=O)Nc4ccccc4F)ccc3O[C@@H]2[C@H](CO)O1)NCc1ccncc1	none (no result: PrP 5UTR inh, Yp Topo-I inh)
O=C(COC(=O)c1ccc[nH]c1=O)Nc1ccc(S(=O)(=O)N2CCCC2)cc1	none (no result: BioA inh)
O=C(COC(=O)c1ccc(O)cc1)Nc1cc(S(=O)(=O)N2CCCCCC2)ccc1Cl	none (no result: PrP 5UTR inh)
C[C@@H]1CN([C@@H](C)CO)C(=O)c2cc(NS(=O)(=O)c3ccc(F)cc3)ccc2O[C@@H](C)CCCCO[C@H]1CN(C)S(=O)(=O)c1cccs1	none (no result: PrP 5UTR inh, Yp Topo-I inh)
Cc1cc(C)c(S(=O)(=O)c2ccc(Cl)cc2C)c(Cl)n1	TcdB GH inh 11 (no result: BioA inh)
COc1ccccc1-n1c(CCC(=O)O)ccc1-c1ccccc1	TcdB GH inh 11
O=C(CSc1ccccc1)OCC(=O)N1CCN(C(=O)c2ccco2)CC1	none (no result: BioA inh)
O=C(C[C@@H]1CC[C@H]2[C@@H](COC[C@H](O)CN2Cc2cc(F)ccc2F)O1)NCc1ccc(Cl)cc1	none (no result: PrP 5UTR inh, Yp Topo-I inh, TcdB GH inh)
C/C(=N\NC(=O)c1c([N+](=O)[O-])c(C)nn1C)c1ccc(NC(=O)C2CCCC2)cc1	PrP 5UTR inh 67
O=[N+]([O-])c1ccc(NN=Cc2cccc3ccccc23)nc1	none
CCc1ccc(OCc2n[nH]c(=S)n2Cc2ccccc2)cc1	none
CC(=O)Nc1ccc(NC(=O)CN(C)CC(=O)Nc2ccccc2Br)cc1	none (no result: BioA inh)
COc1ccccc1C1=NNC(=NCc2ccccc2)SC1	TcdB GH inh 10 (no result: BioA inh)
O=C(NCCn1cc(SCc2ccccc2)c2ccccc21)c1ccccc1F	Yp Topo-I inh 50
O=C(Nc1ccc(O)cc1)/C(=C/c1ccco1)NC(=O)c1ccccc1	TcdB GH inh 18 (no result: BioA inh)
Oc1ccc2ccccc2c1-c1sc(Nc2ccccc2)n[n+]1-c1ccc(F)cc1	Yp Topo-I inh 99
COc1cc(OC)cc(-c2cc3nc(C)c(CCC(=O)NC(C)CCc4ccco4)c(C)n3n2)c1 (configuration not stated)	none (no result: TcdB GH inh)
Cc1ccc2c(c1)sc(=NC(=O)C1CC1)n2C	none
CCc1ccc(OCc2n[nH]c(=S)n2C(C)CCCC(C)C)cc1 (configuration not stated)	Yp Topo-I inh 63 (no result: BioA inh)
Cc1ccc(S(=O)(=O)N2C[C@@H]3O[C@@H](CNS(=O)(=O)c4ccccc4C)CC[C@@H]32)cc1	none (no result: PrP 5UTR inh, Yp Topo-I inh, BioA inh)
O=C(NCCc1ccc(Cl)cc1)C1CCN(S(=O)(=O)c2ccc(Br)s2)CC1	TcdB GH inh 16 (no result: BioA inh)
CCc1c(C(=O)NCCc2cccc(C)c2)[nH]c(C)c1C(C)=O	none
C[C@@H]1CCCCO[C@@H](CN(C)S(=O)(=O)c2cn(C)cn2)[C@H](C)CN([C@H](C)CO)C(=O)c2cc(NC(=O)c3ccccc3)ccc2O1	none (no result: PrP 5UTR inh, Yp Topo-I inh)
O=S(=O)(c1ccccc1)N1CCCCN2[C@@H](CO)[C@@H](c3ccc(C#Cc4cccnc4)cc3)[C@@H]2C1	none (no result: PrP 5UTR inh, Yp Topo-I inh)
C[C@H]1CN([C@@H](C)CO)C(=O)c2cc(-c3cccc(C#N)c3)cnc2O[C@@H]1CN(C)C(=O)c1cnccn1	none (no result: PrP 5UTR inh, Yp Topo-I inh, TcdB GH inh)
